# Reference: publication PMC5540273 (PLoS ONE, 2017)
# Assays:
# Settings in all cases: concentration: 1 μM, replicates: in singlicate; n = 1
# DLK = tested on: T1, DLK
# T1 construct: gene MAP3K12
# DMPK2 = tested on: T2, DMPK2
# T2 construct: gene CDC42BPG
# DMPK = tested on: DMPK
# DRAK1 = tested on: T3, DRAK1
# T3 construct: gene STK17A
# DRAK2 = tested on: T4, DRAK2
# T4 construct: gene STK17B
# DYRK1A = tested on: DYRK1A
# DYRK1B = tested on: DYRK1B
# DYRK2 = tested on: DYRK2
# EGFR = tested on: EGFR
# EIF2AK1 = tested on: EIF2AK1
# EPHA1 = tested on: EPHA1
# EPHA2 = tested on: EPHA2
# EPHA3 = tested on: EPHA3
# EPHA4 = tested on: EPHA4
# EPHA5 = tested on: EPHA5
# EPHA6 = tested on: EPHA6
# EPHA7 = tested on: EPHA7
# EPHA8 = tested on: EPHA8
# EPHB1 = tested on: EPHB1
# EPHB2 = tested on: EPHB2
# 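Further: KINOMEscan kinase panel screen.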
Structure (SMILES),%Inh (DLK) [%],%Inh (DMPK2) [%],%Inh (DMPK) [%],%Inh (DRAK1) [%],%Inh (DRAK2) [%],%Inh (DYRK1A) [%],%Inh (DYRK1B) [%],%Inh (DYRK2) [%],%Inh (EGFR) [%],%Inh (EIF2AK1) [%],%Inh (EPHA1) [%],%Inh (EPHA2) [%],%Inh (EPHA3) [%],%Inh (EPHA4) [%],%Inh (EPHA5) [%],%Inh (EPHA6) [%],%Inh (EPHA7) [%],%Inh (EPHA8) [%],%Inh (EPHB1) [%],%Inh (EPHB2) [%]
Nc1nc(-c2ccccc2F)c(-c2ccnc3ccccc23)s1 [GW560459],36,3,0,0,3,9,4,0,36,0,0,0,0,0,0,0,0,0,34,0
Cc1nnc(-c2ccc3ncn(-c4ccc(S(C)=O)cc4)c3c2)o1 (stereo not shown),0,0,1,3,18,0,26,7,0,0,0,0,5,46,17,50,1,0,1,15
O=C(Nc1n[nH]c2cc(-c3ccccc3F)ccc12)C1CC1 [SB-733371],0,0,0,0,0,4,0,3,0,0,22,0,19,0,0,5,0,22,4,0
COc1ccc(CNC(=O)NC2CCN(c3ccnc(Nc4ccc(F)cc4)n3)C2)cc1 (stereo not shown) [GSK1379706],42,16,0,6,0,0,0,0,20,0,0,7,17,8,0,0,1,16,16,30
O=c1cc(N2CCOCC2)nc2n(Cc3ccc(F)c(Cl)c3)ccn12 [GSK2297099],6,0,0,0,0,12,39,0,18,0,12,0,18,3,0,0,6,6,7,0
COc1ccc(-c2coc3ccc(-c4nnc(SCc5cccc(C#N)c5)o4)cc23)cc1,1,0,0,2,7,5,0,2,0,30,7,3,2,25,21,26,0,0,0,5
CCS(=O)c1ccc(-c2coc3ccc(-c4nnc(C)o4)cc23)cc1 (stereo not shown),30,0,6,0,0,0,7,0,5,0,5,13,4,0,4,12,0,0,0,0
COc1cc2ncn(-c3cc(OCc4ccncc4Br)c(C(N)=O)s3)c2cc1OC [GW854278],12,0,3,4,5,3,8,30,27,0,25,10,21,0,0,0,0,5,0,9
COc1cc2ncn(-c3cc(OCc4ccc(S(C)(=O)=O)cc4)c(C(N)=O)s3)c2cc1OC [GW869979],13,10,0,0,23,22,20,1,25,7,0,0,7,0,0,0,22,17,9,9
CCc1nc(-c2cccc(C)c2)c(-c2ccncc2)s1,0,79,0,0,0,0,0,0,0,9,0,17,4,6,2,0,0,0,8,2
COC(=O)c1c(-c2ccccc2)c2cc(C)ccc2c(=O)n1Cc1ccccc1,0,0,0,0,0,0,6,0,0,0,0,0,14,61,0,75,0,0,0,2
COc1ccc(Nc2nccc(N3CCC(NS(=O)(=O)c4ccc(NC(C)=O)cc4)C3)n2)cc1 (stereo not shown) [GSK1379729],23,8,0,0,4,8,3,3,36,0,23,21,0,36,7,31,17,7,19,1
O=C(Nc1n[nH]c2nc(-c3ccccc3)c(Br)cc12)C1CC1 [SB-708998],17,0,0,5,0,8,0,1,1,34,23,27,0,11,3,9,0,15,23,9
COc1ccc(-n2cnc3c(N)ncnc32)cc1 [SKF-97236],0,0,6,43,0,1,0,0,0,31,0,13,0,0,4,0,1,10,19,0
Nc1nc(N)c2nc(-c3ccccc3)[nH]c2n1 [SKF-12778],1,0,25,8,0,34,13,44,14,21,12,20,3,17,3,8,3,4,18,10
Fc1cccc(CSc2nnc(-c3ccc4c(c3)CCO4)o2)c1,0,9,0,27,18,62,37,7,17,26,0,0,13,0,7,0,10,11,9,23
COc1ccc(-c2cc3c(C)nc(N)nc3n([C@H]3CC[C@H](O)CC3)c2=O)cn1,5,0,0,0,0,0,4,0,0,0,12,8,0,0,0,0,0,0,0,0
C[C@@H]1CC[C@H](C(=O)NC2CCCCC2)CN1c1cc(-c2ccc3c(N)n[nH]c3c2)nc(N)n1 [GSK2291363],31,23,0,20,0,23,6,20,45,0,6,23,18,12,11,10,8,22,26,8
Nc1ncnc2c1ncn2-c1cccc(F)c1 [SKF-97560],19,14,0,20,0,25,13,13,9,28,11,9,0,4,0,0,10,10,17,4
COc1cc(Nc2nccc(N3CCC(NC(=O)C(C)c4ccc(Cl)cc4)C3)n2)cc(OC)c1OC (stereo not shown) [GSK1379757],29,8,0,0,0,9,0,0,23,0,4,23,0,22,0,18,2,14,0,0
